ALDH1A1 inh: inhibitors of human aldehyde dehydrogenase 1A1; P00352; Purified ALDH1A1, NADH fluorescence, propionaldehyde substrate; Potency, µM (series often up to 75.3 µM), without a hit: at the top dose activity, negative = inhibition, usual class: inhibitors; AID 1030; 7.3% of 220,000 active;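 also: potency is read from the fitted curve at half-maximal effect; plate controls were no enzyme wells and a reference inhibitor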
HPGD block: inhibitors of human 15-hydroxyprostaglandin dehydrogenase (HPGD) | P15428 | purified HPGD, NADH fluorescence kinetic, PGE2 substrate | Potency, µM, without a hit: top-dose activity change, negative = inhibition, most hits filed as inhibitors | 4.3% of 150,000 active | AID 894; also: potency is read from the fitted curve at half-maximal effect
Target sequence (P15428 whole entry, looked up): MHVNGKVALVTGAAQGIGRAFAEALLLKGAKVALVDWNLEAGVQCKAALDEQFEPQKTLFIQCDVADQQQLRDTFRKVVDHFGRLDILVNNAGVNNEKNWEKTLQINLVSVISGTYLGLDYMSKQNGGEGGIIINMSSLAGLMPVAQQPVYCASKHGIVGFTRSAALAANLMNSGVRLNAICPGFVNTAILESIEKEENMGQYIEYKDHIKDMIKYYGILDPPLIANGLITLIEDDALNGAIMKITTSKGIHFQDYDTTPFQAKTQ
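20 nM HPGD preincubated 15 min at room temperature with compound in 50 mM Tris-HCl pH 8, 0.01% Tween 20. Started with 1 mM NAD+ and 30 uM prostaglandin E2; NADH fluorescence (360/450 nm) read 5 times over 30-s intervals, last minus first.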
IMPase Li cell: membrane-permeable IMPase blocker, potentiated with lithium; 0.35% of 210,000 active; Potency, µM (highest dose often 59.4 µM), inactives show at the top dose activity, negative = IMPase inhibition, hits mostly inhibitors; CHO-M1 cells, IP1 TR-FRET (IP-One), carbachol + lithium; active = well fitted curve in the direction sought with a large enough effect; inconclusive = small, poorly fitted or top-dose-only effect, or another doubt; inactive = no such curve, though single readings can be large; an effect the other way counts as inactive or inconclusive;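 also: IP1 builds up when IMPase is blocked and the TR-FRET signal falls; potency is read from the fitted curve at half-maximal effect; plate controls were basal vehicle for no effect and high inhibitor control for full effect; nearly all actives have a fitted effect of over 50% in size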
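CHO-M1, 2000 cells/well, 16–30 h culture; cpd + low Li+, 30 min 37C; lysis with d2-IP1/Eu-anti-IP1 Ab, 10 min RT; TR-FRET 665/620 ratio and 620 channel; AC50 via Hill.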
ALOX12 inhib: inhibitors of human 12-lipoxygenase (ALOX12). 0.12% of 150,000 active. purified 12-hLO, xylenol orange hydroperoxide absorbance. P18054. Potency, µM (highest dose often 57.1 µM), for the others: at the top dose activity change, negative = inhibition, most hits filed as inhibitors; active = well fitted curve in the direction sought with a large enough effect; inconclusive = small, poorly fitted or top-dose-only effect, or another doubt; inactive = no such curve, though single readings can be large; an effect the other way counts as inactive or inconclusive; also: potency is read from the fitted curve at half-maximal effect; nearly all actives have a fitted effect of over 55% in size
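Hydroperoxide output read as Fe(III)-xylenol orange absorbance, 573-to-405 nm ratio, after 30 min reaction with 40 uM arachidonic acid. Enzyme: 150 nM purified human 12hLO, 15 min compound preincubation; 25 mM Hepes pH 7.0, room temperature.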
IMPase inh: IMPase inhibition in cells; P97697; CHO-M1 cells, IP1 accumulation, HTRF TR-FRET ratio; inhibition (IP1 accumulation), % at 46.1 µM; 120,000 tested, under 10 active; AID 901; active = well fitted curve in the direction sought with a large enough effect in the signal ratio, not every such curve was filed as active; inconclusive = small, poorly fitted or top-dose-only effect, or a change in a side signal; inactive = no such curve, though single readings can be large or run the other way; the % refers to the signal ratio;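 also: cells stimulated with carbachol in lithium chloride buffer; plate controls were DMSO basal wells for no effect and reference inhibitor wells for full effect; higher means more IMPase inhibition seen as more IP1 and lower FRET ratio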
Target sequence (P97697 whole entry, looked up): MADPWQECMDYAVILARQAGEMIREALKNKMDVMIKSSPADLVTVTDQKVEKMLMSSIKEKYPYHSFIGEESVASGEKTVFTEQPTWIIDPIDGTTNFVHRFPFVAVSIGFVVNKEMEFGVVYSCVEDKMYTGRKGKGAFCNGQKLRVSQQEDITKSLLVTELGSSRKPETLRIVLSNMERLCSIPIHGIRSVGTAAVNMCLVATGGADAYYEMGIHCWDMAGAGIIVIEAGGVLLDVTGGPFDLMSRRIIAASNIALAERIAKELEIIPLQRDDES
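Elevated IP1 in lysates lowers TR-FRET signal (665/620 ratio and 620 channel reported). Cells were CHO-M1, given carbachol (50 uM as added) plus 50mM LiCl, pH 7.4, 30 min, 37C; compounds titrated up to 46 uM; AC50 by Hill equation.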
PNC assembly inh: perinucleolar compartment assembly inhibition. PC3M PTB-GFP, PNC prevalence imaging, 16 h; active compounds read low. activity change (PNC), negative = inhibition, % at 10 µM. 3.1% of 140,000 active. AID 2417;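 active = readout at or below -70, meaning at least 70% loss of cells showing the perinucleolar compartment, a nuclear body marking cancer cells; inconclusive = readout between -30 and a set limit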;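 also: plate controls were DMSO wells for no effect and camptothecin positive control wells for full effect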
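Read-out is percentage of cells bearing a perinucleolar compartment, from automated 20x imaging of fixed, Hoechst-stained PC3M PTB-GFP cells. Cells were seeded 4 h, then exposed 16 h to compound (23 nl of library stock) in duplicate plates.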
The depositor's hits bear a star; ? = inconclusive; . = not tested or not shown; [ ] = dose if it differs, or a comment. This is a sample that favours compounds with a hit; in the whole collection about 11% have one here. Unless noted, calls follow the shape of the dose curve; as a rule, active = well fitted inhibition curve with a large enough effect (not every such curve was filed as active); inconclusive = small, poorly fitted or top-dose-only effect, or another doubt; inactive = no such curve, though single readings can be large or run the other way. Unless noted, % is scaled to controls: 0 for no effect and ±100 for the full control effect.

SMILES	ALDH1A1 inh	HPGD block	IMPase Li cell	ALOX12 inhib	IMPase inh	PNC assembly inh
COc1cccc(C2=NOC(C(=O)Nc3cccnc3)C2)c1 (stereo unspecified)	7%	-13%	-2%[38.3 µM]	-8%	-1	38
CCOC(=O)c1c(NCC2CCCO2)c2ccccc2[nH]c1=O (stereo unspecified)	16µM*	-15%	21%[38.3 µM]	1%	0	26
COc1ccc(S(=O)(=O)N(CCCN2CCOCC2)Cc2cccc(OC)c2OC)cc1	?	0%	40%[38.3 µM]	8%	-7	49
CC(=O)c1cc(C#N)c(SCc2ccccc2)nc1C	18µM*	-20%	1%[38.3 µM]	-4%	5	?
O=C(NCCCN1CCN(c2ccccc2)CC1)c1nnc(Cc2c(F)cccc2Cl)o1	.	.	.	.	9	.
O=C(c1ccccc1)N1CCCCCC1	7%	4.5µM*	-4%	-2%	.	23
O=C(COC(=O)c1ccccc1C(=O)c1ccc(Cl)c([N+](=O)[O-])c1)NC1CCCCCC1	14µM*	-17%	49%[38.3 µM]	1%	9	-22
COCCNC(=O)c1sc2ncn(CC(=O)N3CCCCC3)c(=O)c2c1C	4%	-21%	16%[38.3 µM]	-6%	-5	-15
CN1CCO/C1=C(\C(Cl)=C(Cl)Cl)[N+](=O)[O-]	2%	.	9%	.	.	.
COC(=O)c1cccc(-c2ccc(/C=N/N3C(=O)C4C5C=CC(C6CC56)C4C3=O)o2)c1 (stereo unspecified)	14µM*	.	15%	.	.	.
CC1CCC2C(=O)N3C(CCC(C)[C@@H]3c3cccc(N4CCOCC4)c3)C(=O)N2C1c1cccc(Br)c1 (stereo partly specified)	-3%[13.5 µM]	.	.	.	.	.
O=C(NNC(=S)Nc1cccc(Cl)c1)c1ccccc1OC(F)F	25µM*	-12%	3%	-4%	.	-10
Clc1cccc(CSc2nnc(-c3cccnc3)n2Cc2ccco2)c1	-4%	-17%	7%[38.3 µM]	4%	9	-9
CCN(CC)CC(=O)Nc1ccc(C)cc1Br	13µM*	16µM*	25%[38.3 µM]	0%	3	12
Brc1ccc(-c2cn3nc4c(nc3n2)CCCC4)cc1	?	?	24%[38.3 µM]	-7%	0	-100*
CC(Sc1cccc2cccc(C(=O)O)c12)C(=O)O (stereo unspecified)	6%	-13%	-2%[38.3 µM]	-3%	-14	-25
COC(=O)c1ccccc1NC(=O)Cn1c(-c2nonc2N)nc2ccccc21	-1%	1%	22%[38.3 µM]	-4%	1	-98*
O=c1c2ccccc2nnn1CSc1ccc2ccccc2n1	2%	-23%	14%	0%	.	-104*
CCNC(=O)[C@H](C)/C=C/C(NC(=O)OCc1ccccc1)c1ccc(C(=O)OC)cc1 (stereo partly specified)	-13%	-8%	2%	-1%	.	.
O=c1oc2ccccc2c(Nc2ccc3ccccc3c2)c1[N+](=O)[O-]	2.2µM*	-17%	2%[38.3 µM]	-13%	8	?
Cc1ccc2c(C)ccc(O)c2n1	7%	-13%	5%[38.3 µM]	-5%	11	-29
N#Cc1c(-c2ccccc2)nc(SCC(=O)Nc2ccccc2F)[nH]c1=O	?	16µM*	10µM*	1%	.	48
Cc1nc2sccc2c(=O)n1N	6%	.	1%	.	.	.
COc1ccccc1C(=O)COC(=O)c1ccc(N(C)C)cc1	?	.	12%	.	.	.
Cc1ccc(O)c(C(=O)c2cc(C#N)c(=O)n(-c3c(C)n(C)n(-c4ccccc4)c3=O)c2)c1	9%	0%	-4%[38.3 µM]	-1%	0	-15
SMILES	ALDH1A1 inh	HPGD block	IMPase Li cell	ALOX12 inhib	IMPase inh	PNC assembly inh
COc1ccc(NS(=O)(=O)c2ccc3oc4ccccc4c3c2)cn1	8.9µM*	22µM*	22%[38.3 µM]	-14%	11	-14
CCOc1ccc(OCc2ccc(C(=O)N3CCCC(C)C3)cc2)cc1 (stereo unspecified)	?	.	14%	.	.	.
COc1ccc(NC(=O)CSc2nnc(-c3ccccc3Cl)n2Cc2ccco2)c(OC)c1	14µM*	.	.	-8%	5	11
CC(=O)C1=C(C)NC(SCc2ccc(C#N)cc2)=C(C#N)C1c1ccco1 (stereo unspecified)	22µM*	-5%	2%	-2%	.	?
COCCc1ccc(OC[C@H](O)CNC(C)C)cc1	4%[20.9 µM]	-7%	-1%	-2%[25.6 µM]	2[20.6 µM]	.
O=C(CCl)Nc1nc(-c2ccco2)c(-c2ccco2)s1	0.4µM*	?	20%	-6%	.	-6
O=C(CSc1nnc(-c2cccs2)n1CC1CCCO1)c1cc2ccccc2o1 (stereo unspecified)	28µM*	?	-8%[38.3 µM]	-12%	8	-29
